Measurements reported in the supplement of paper PMC6555819.

How the values were obtained:
Experiment in all cases: PBM binding z-score (relative to random genomic background probes); higher = stronger binding; sequences stand for … in GC…GCGATTGACAGCGTAGAATGAAGG
[1] = test system: FXR:RXRa (NR concentration 270 nM, RXRa partner concentration 90 nM)
In short: (§1)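 Each nuclear receptor dimer, without ligand, was incubated for 1 h on custom Agilent 4×180K protein-binding microarrays. Binding was detected with antibodies against each partner (one per run), and scanned fluorescence was regression-normalized. The binding z-scores are referenced to random human genomic background probes.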

[2] = test system: LXRa:RXRa (NR concentration 270 nM, RXRa partner concentration 90 nM)
In short: as §1

[3] = test system: LXRa homodimer (NR concentration 270 nM)
In short: as §1

[4] = test system: LXRb:RXRa (NR concentration 270 nM, RXRa partner concentration 90 nM)
In short: as §1

[5] = test system: LXRb homodimer (NR concentration 270 nM)
In short: as §1

[6] = test system: PPARa:RXRa (NR concentration 270 nM, RXRa partner concentration 90 nM)
In short: as §1

[7] = test system: PPARg:RXRa (NR concentration 180 nM, RXRa partner concentration 90 nM)
In short: as §1

[8] = test system: PPARg:RXRa 270nM:90nM, anti-RXR (NR concentration 270 nM, RXRa partner concentration 90 nM)
In short: as §1

[9] = test system: PPARg:RXRa 30nM:10nM, anti-RXR (NR concentration 30 nM, RXRa partner concentration 10 nM)
In short: as §1

[10] = test system: PPARg:RXRa 90nM:30nM, anti-RXR (NR concentration 90 nM, RXRa partner concentration 30 nM)
In short: as §1

| Sequence | PBM binding z-score [1] | PBM binding z-score [2] | PBM binding z-score [3] | PBM binding z-score [4] | PBM binding z-score [5] | PBM binding z-score [6] | PBM binding z-score [7] | PBM binding z-score [8] | PBM binding z-score [9] | PBM binding z-score [10] |
| --- | --- | --- | --- | --- | --- | --- | --- | --- | --- | --- |
| TCTTGTAGATCAATGGAGGTTAAGAAAGTGCGCT | 0.901 | 2.8 | 0.173 | 1.3 | -0.0128 | 1.52 | -0.31 | 1.5 | 2.83 | 2.18 |
| ACTATTAGTTGAGACGAGGGCAACCGTTAGGTTG | 0.584 | 0.15 | 0.0603 | -0.161 | 0.0285 | 0.115 | 0.198 | -0.206 | -0.415 | -0.374 |
| CCGACTGGGGCATAAGGTTACCCTAAGCCAGCCC | 0.368 | 0.99 | -0.135 | 0.439 | -1.18 | 1.6 | 1.95 | 3.02 | 0.838 | 2.09 |
| ATCGAAAGGTCGAGGTGAGTCTAGAGAAAGGGAA | 4.71 | 3.71 | 0.045 | 2.76 | 0.53 | 4.63 | 3.46 | 3.62 | 1.16 | 2.32 |
| CCTACTGGGCCACGAAAGGTTATTGATTCAGTGA | 0.471 | 1.28 | 0.5 | 1.1 | -0.501 | 2.58 | 2.37 | 2.81 | 0.563 | 1.69 |
| GCGGCTAGGTCAACTGATGGTCAGCTAAAGCTCG | 4 | 2.78 | 0.177 | 1.99 | -0.808 | 3.56 | 2.23 | 2.36 | 0.0288 | 1.44 |
| TTACCAATGTGAAAGGTCGTTGATGCACGCCTTG | 1.7 | 2.12 | 0.874 | 1.91 | 0.227 | 3.26 | 4.36 | 5.96 | 3.68 | 6.14 |
| TTACCAAGGTGAAGGTTGTTGATCCCTCTGTAGA | 0.965 | 0.801 | -0.298 | 0.622 | -0.706 | 1.61 | 1.21 | 2.25 | 1.07 | 1.96 |
| CGAACTAGGTCATCCAGGACAGTGACTACATTGA | 4.72 | 2.67 | 0.428 | 1.91 | -0.136 | 4.84 | 7.74 | 6.43 | 3.94 | 6.21 |
| ATACCAAGCTGATCGTGAGGTCGTTGATACTAAC | 0.705 | 0.688 | 0.391 | 0.818 | -0.351 | 0.693 | 0.178 | -0.0256 | -0.198 | -0.0126 |
| TCTTGTAGATCAATGGTTAAGAAAGCCGAAGCCT | 0.494 | 0.359 | -0.126 | -0.0354 | -0.123 | 0.608 | 0.23 | 2.48 | 3.07 | 2.99 |
| TAGCCTAGGTCAGACCGGGCCAGTATACGCTATA | 2.15 | 1.09 | -0.437 | 0.609 | -0.719 | 1.61 | 0.828 | 0.617 | -0.277 | 0.23 |
